This is part of a sample that, as a whole, favours compounds with a hit. Of some 83,000 tested, about 20% had one in any assay.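 Cell lines were cultured in 96-well plates, exposed to a single compound concentration, and assessed for percent growth 48 hours later.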 The source made the active and inactive calls. The calls were made as follows: active = growth percent below 10; inactive = the rest.
System: HOP-92 NSCLC
Experiment: NCI-60 one-dose screen, 48 h (100 = growth as untreated, 0 = no growth, -100 = all killed)
Details: 10 µM unless noted

Q: With `C=C1C(=O)O[C@@H]2C3C(=C(C)CC[C@@H]12)CC1O[C@]13C` (stereo partly specified) as the molecule, how does the growth read?
A: 102% [6.75 µM] (inactive)

Q: How did the growth turn out when `COc1cccc(CNc2c3ccccc3nc3ccccc23)c1OC` was run?
A: -2.4% (active)

Q: Which growth does the source give for `Nc1c(Cl)cc(/C=C2\C=Cc3ccccc32)cc1Cl` here?
A: 99.6% (inactive)

Q: For `CSc1ccc2c3c(n(C[C@H](O)CO)c(=O)c2c1)-c1ccccc1C3=O`, which growth is on record?
A: 106% (inactive)

Q: Which growth does the source give for `COc1cc(-c2ccc[nH]2)[nH]c1/C=C1\N=C(C)C(CC(=O)OCC(C)(C)C)=C1C` here?
A: -51.3% (active)

Q: For `Brc1ccc(Nc2nc(Nc3cnc4ccccc4c3)c3[nH]cnc3n2)cc1`, which growth is on record?
A: 26% (inactive)

Q: With `CS(=O)(=O)Nc1cc(-c2ccc3ncnc(Nc4ccc(F)c(Cl)c4)c3c2)ccc1Cl` as the molecule, how does the growth read?
A: -6.71% (active)

Q: `CSc1ccc2c3c(n(CCCn4ccnc4)c(=O)c2c1)-c1ccccc1C3=O` was tested. Which growth did it give?
A: 83.2% (inactive)

Q: Which growth does the source give for `O=C(/C=C/c1cn(-c2ccccc2)nc1-c1ccccc1)CCC(=O)NO` here?
A: 109% (inactive)

Q: `O=C(/C=C/c1ccccc1)c1cccc2ccccc12` was tested. Which growth did it give?
A: 47.3% (inactive)

Q: With `CCOC(=O)/C=C1\S/C(=N\Nc2cc(=O)[nH]c3ccc(Br)cc23)N(c2ccccc2)C1=O` as the molecule, how does the growth read?
A: 81.5% (inactive)

Q: Which growth does the source give for `CC(=O)c1ccc(-n2cc(CN3CCN(c4cc5c(cc4F)c(=O)c(C(=O)O)cn5C4CC4)CC3)nn2)cc1` here?
A: 79.9% (inactive)

Q: `CS(=O)(=O)Nc1cc(-c2ccc3ncnc(Nc4ccc(OCc5ccccn5)c(Cl)c4)c3c2)cnc1Cl` was tested. Which growth did it give?
A: -6.05% (active)

Q: For `COc1ccc2c(c1)c(-c1nc(-c3ccc4ccccc4c3)cs1)cn2C`, which growth is on record?
A: 93% (inactive)

Q: Which growth does the source give for `CCOC(=O)c1c(C)nc2ccccc2c1/C=C/c1ccc(F)cc1` here?
A: 42.1% (inactive)

Q: `CC1(C)N=C(N)N=C(N)N1c1ccc(S(=O)(=O)Nc2nccs2)cc1` was tested. Which growth did it give?
A: 87.2% (inactive)

Q: How did the growth turn out when `COC(=O)c1sccc1-c1cc(O)c(C(=O)Nc2ccccc2)s1` was run?
A: 97.9% (inactive)

Q: For `CCOC(=O)NC(=S)n1oc(=O)c2ccccc21`, which growth is on record?
A: 86.2% (inactive)

Q: For `O=C1CCC(C(=O)N/N=C/c2cc(F)ccc2F)N1` (stereo unspecified), which growth is on record?
A: 95.4% (inactive)

Q: With `COc1ccccc1/C=C/C(=O)Nc1ccc(F)cc1` as the molecule, how does the growth read?
A: 86.8% (inactive)

Q: How did the growth turn out when `COc1ccc(/C=N/Nc2c3ccccc3nc3ccccc23)cc1` was run?
A: 90.2% (inactive)

Q: With `O=[N+]([O-])c1ccccc1Sc1ccccc1[N+](=O)[O-]` as the molecule, how does the growth read?
A: 78.6% (inactive)

Q: How did the growth turn out when `C[C@@H]1CN(c2cnc(C(=O)Nc3cc(F)cc4cccnc34)cn2)C[C@H](C)N1` was run?
A: 46% (inactive)

Q: Which growth does the source give for `CC1(C)CC[C@]23CC[C@]4(C)[C@H](CC[C@@H]5[C@@]6(C)C/C(=C/O)C(=O)C(C)(C)[C@@H]6CC[C@]54C)[C@H]2[C@H]1OC3` here?
A: 105% (inactive)

Q: With `c1cc(OCCCCCOc2cccc(-c3nc4ccccc4[nH]3)c2)cc(-c2nc3ccccc3[nH]2)c1` as the molecule, how does the growth read?
A: -29.3% (active)

Q: With `O=CN1N=C(c2cccc(Nc3ccnc4cc(Cl)ccc34)c2)CC1c1ccc(Cl)cc1` (stereo unspecified) as the molecule, how does the growth read?
A: 21.9% (inactive)

Q: `COc1ccc(/C=C2\c3cc(OC)c(OC)c(OC)c3CC[C@@H]2O)cc1F` was tested. Which growth did it give?
A: 38.2% (inactive)

System: NCI-H522 lung
Experiment: as above
Details: 10 µM unless noted

Q: `C[C@H](c1nc2ccc(C#N)cc2[nH]1)[C@H]1CC[C@H]2[C@@H]3CCC4=CC(=O)CC[C@]4(C)[C@H]3CC[C@]12C` was tested. Which growth did it give?
A: 69.8% (inactive)

Q: For `O=c1cc(C(F)(F)F)c2cc(-c3cc4ccccc4c(=O)o3)c(O)cc2o1`, which growth is on record?
A: 31.3% (inactive)

Q: For `Nc1ccc(-c2ccncc2)cc1NC(=O)N1CCCC1`, which growth is on record?
A: 57.4% (inactive)

Q: How did the growth turn out when `COc1cccc(-c2cn3nc(-c4cn(C)c5ccccc45)sc3n2)c1` was run?
A: 67.6% (inactive)

Q: Which growth does the source give for `CC(C)(C)c1ccc(S(=O)(=O)Oc2ccc(-c3sc4cc(OS(=O)(=O)c5ccc(C(C)(C)C)cc5)ccc4c3C(=O)c3ccc(OCCN4CCCCC4)cc3)cc2)cc1` here?
A: 72% (inactive)

Q: With `CCN(CC)CCn1c2ccc(OC)cc2c2sc3cc(O)ccc3c(=O)c21` as the molecule, how does the growth read?
A: 42.2% (inactive)

Q: `C=C1C(=O)O[C@H]2[C@H]1CC/C(COC(=O)NCc1ccc(Cn3c(=O)sn(-c4ccc(I)cc4)c3=O)cc1)=C\CC[C@@]1(C)O[C@@H]21` was tested. Which growth did it give?
A: 2.14% (active)

Q: How did the growth turn out when `O=C(Nc1nc(Cl)nc(Nc2ccc(N3CCOCC3=O)cc2)n1)c1ccc(Cl)s1` was run?
A: 81.1% (inactive)

Q: With `COc1cc(OC)c2c(=O)c3c(CC=C(C)C)cc(OC)c(O)c3oc2c1` as the molecule, how does the growth read?
A: 53% (inactive)

Q: Which growth does the source give for `O=S(=O)(Nc1cc(Sc2nc3ccccc3s2)c(O)c2ccccc12)c1ccc2ccccc2c1` here?
A: 83% (inactive)

Q: Which growth does the source give for `Nc1cccc(-c2ccc(COc3ccc(CC4SC(=O)NC4=O)cc3)cc2)c1` (stereo unspecified) here?
A: 29.7% (inactive)

Q: For `COc1ccc(-c2nc(SCC(=O)Nc3nc4ccc(C)cc4s3)[nH]c(=O)c2C#N)cc1OC`, which growth is on record?
A: 105% (inactive)

Q: Which growth does the source give for `C=C1C(=O)O[C@@H]2C3C(=C(C)CC[C@@H]12)CC1O[C@]13C` (stereo partly specified) here?
A: -52.3% [6.75 µM] (active)

Q: With `COc1cccc(CNc2c3ccccc3nc3ccccc23)c1OC` as the molecule, how does the growth read?
A: 40.1% (inactive)

Q: Which growth does the source give for `Nc1c(Cl)cc(/C=C2\C=Cc3ccccc32)cc1Cl` here?
A: 93.1% (inactive)

Q: With `CSc1ccc2c3c(n(C[C@H](O)CO)c(=O)c2c1)-c1ccccc1C3=O` as the molecule, how does the growth read?
A: 43.7% (inactive)

Q: For `COc1cc(-c2ccc[nH]2)[nH]c1/C=C1\N=C(C)C(CC(=O)OCC(C)(C)C)=C1C`, which growth is on record?
A: -62.8% (active)

Q: For `Brc1ccc(Nc2nc(Nc3cnc4ccccc4c3)c3[nH]cnc3n2)cc1`, which growth is on record?
A: 54.2% (inactive)

Q: How did the growth turn out when `CS(=O)(=O)Nc1cc(-c2ccc3ncnc(Nc4ccc(F)c(Cl)c4)c3c2)ccc1Cl` was run?
A: 19% (inactive)

Q: How did the growth turn out when `CSc1ccc2c3c(n(CCCn4ccnc4)c(=O)c2c1)-c1ccccc1C3=O` was run?
A: 19.3% (inactive)

Q: How did the growth turn out when `O=C(/C=C/c1cn(-c2ccccc2)nc1-c1ccccc1)CCC(=O)NO` was run?
A: 79.5% (inactive)

Q: `O=C(/C=C/c1ccccc1)c1cccc2ccccc12` was tested. Which growth did it give?
A: 17.2% (inactive)

Q: `CCOC(=O)/C=C1\S/C(=N\Nc2cc(=O)[nH]c3ccc(Br)cc23)N(c2ccccc2)C1=O` was tested. Which growth did it give?
A: 31.4% (inactive)

Q: `CC(=O)c1ccc(-n2cc(CN3CCN(c4cc5c(cc4F)c(=O)c(C(=O)O)cn5C4CC4)CC3)nn2)cc1` was tested. Which growth did it give?
A: 89.2% (inactive)

Q: How did the growth turn out when `CS(=O)(=O)Nc1cc(-c2ccc3ncnc(Nc4ccc(OCc5ccccn5)c(Cl)c4)c3c2)cnc1Cl` was run?
A: -18.3% (active)

Q: For `COc1ccc2c(c1)c(-c1nc(-c3ccc4ccccc4c3)cs1)cn2C`, which growth is on record?
A: 79.2% (inactive)

Q: For `CCOC(=O)c1c(C)nc2ccccc2c1/C=C/c1ccc(F)cc1`, which growth is on record?
A: 53.8% (inactive)

Q: With `CC1(C)N=C(N)N=C(N)N1c1ccc(S(=O)(=O)Nc2nccs2)cc1` as the molecule, how does the growth read?
A: 91.1% (inactive)

Q: With `COC(=O)c1sccc1-c1cc(O)c(C(=O)Nc2ccccc2)s1` as the molecule, how does the growth read?
A: 90.9% (inactive)

Q: `CCOC(=O)NC(=S)n1oc(=O)c2ccccc21` was tested. Which growth did it give?
A: 99.3% (inactive)

Q: Which growth does the source give for `O=C1CCC(C(=O)N/N=C/c2cc(F)ccc2F)N1` (stereo unspecified) here?
A: 93.7% (inactive)

Q: With `COc1ccccc1/C=C/C(=O)Nc1ccc(F)cc1` as the molecule, how does the growth read?
A: 72.4% (inactive)

Q: For `COc1ccc(/C=N/Nc2c3ccccc3nc3ccccc23)cc1`, which growth is on record?
A: 90.7% (inactive)

Q: Which growth does the source give for `O=[N+]([O-])c1ccccc1Sc1ccccc1[N+](=O)[O-]` here?
A: 87.8% (inactive)

Q: `C[C@@H]1CN(c2cnc(C(=O)Nc3cc(F)cc4cccnc34)cn2)C[C@H](C)N1` was tested. Which growth did it give?
A: 51.7% (inactive)

Q: With `CC1(C)CC[C@]23CC[C@]4(C)[C@H](CC[C@@H]5[C@@]6(C)C/C(=C/O)C(=O)C(C)(C)[C@@H]6CC[C@]54C)[C@H]2[C@H]1OC3` as the molecule, how does the growth read?
A: 90.6% (inactive)

Q: How did the growth turn out when `c1cc(OCCCCCOc2cccc(-c3nc4ccccc4[nH]3)c2)cc(-c2nc3ccccc3[nH]2)c1` was run?
A: -14.8% (active)

Q: `O=CN1N=C(c2cccc(Nc3ccnc4cc(Cl)ccc34)c2)CC1c1ccc(Cl)cc1` (stereo unspecified) was tested. Which growth did it give?
A: -17.4% (active)

Q: Which growth does the source give for `COc1ccc(/C=C2\c3cc(OC)c(OC)c(OC)c3CC[C@@H]2O)cc1F` here?
A: -32.5% (active)

— PubChem BioAssay (NCI)
